Shown are actives, neighbours in structure and some others; about 2.3% of the full set was active somewhere.
Mcl1-Bid inh: disrupts binding of human Mcl-1 to Bid peptide; Q07820; 220,000 compounds, 0.97% hits; inhibition, % at 21.7 µM; TR-FRET Mcl-1/Bid-Dy647 peptide binding, 1536-well;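 active = compounds that cut the binding signal by more than half at the single screening dose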;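 note: His-tagged Mcl-1 with europium anti-His antibody binding Bid BH3 peptide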
Target sequence (Q07820 whole entry, looked up): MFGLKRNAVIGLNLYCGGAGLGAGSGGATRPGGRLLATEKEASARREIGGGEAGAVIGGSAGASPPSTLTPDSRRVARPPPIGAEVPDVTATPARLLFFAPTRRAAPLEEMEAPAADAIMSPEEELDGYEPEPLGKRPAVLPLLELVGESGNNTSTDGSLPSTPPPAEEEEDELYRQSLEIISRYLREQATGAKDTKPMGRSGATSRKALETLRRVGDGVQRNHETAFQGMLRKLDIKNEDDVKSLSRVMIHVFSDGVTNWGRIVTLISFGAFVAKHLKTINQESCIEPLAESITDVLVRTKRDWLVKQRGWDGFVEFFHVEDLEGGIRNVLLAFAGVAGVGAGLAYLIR
GLD-1 TGE inh: GLD-1-TGE RNA interaction inhibition (C. elegans) | purified GLD-1 + fluorescein TGE RNA, fluorescence polarization | Q17339 | 320,000 compounds, 0.44% hits | inhibition, % at 5.96 µM;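 active = percent inhibition above a per-plate cutoff, the plate mean of test compounds plus 3 SD, cut at about 30% in these data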
Mcl1 Noxa PPI: Mcl-1/Noxa interaction inhibition. 220,000 compounds, 1.5% hits. inhibition, % at 21.7 µM. Q07820. TR-FRET Mcl-1/Noxa peptide binding, 2 h;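 active = compounds that cut the protein-peptide binding signal by more than 50% relative to plate controls in a single-dose test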;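 note: His-tagged Mcl-1 with rhodamine Noxa BH3 peptide and terbium anti-His antibody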
BCLXL inh: inhibitors of human Bcl-xL; Q07817; GST-Bcl-xL / FITC-Bim BH3 peptide fluorescence polarization; inhibition, % at 10.9 µM; 320,000 compounds, 0.7% hits;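 active = inhibition above the mean of all tested compounds plus 3 SD, cutoff set per campaign, cut at about 30% in these data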;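 note: inhibitors lower millipolarization by displacing the labeled peptide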
Target sequence (Q07817 whole entry, looked up): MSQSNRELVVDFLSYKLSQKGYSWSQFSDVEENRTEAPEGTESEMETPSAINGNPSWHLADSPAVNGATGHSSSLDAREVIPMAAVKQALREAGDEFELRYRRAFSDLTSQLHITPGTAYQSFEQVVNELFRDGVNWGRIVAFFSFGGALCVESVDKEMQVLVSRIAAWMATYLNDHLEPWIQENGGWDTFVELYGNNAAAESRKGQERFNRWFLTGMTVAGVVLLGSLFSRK
MCL1-BIM inh: disrupts human MCL1 binding to BIM-BH3 peptide. GST-MCL1 / FITC-Bim-BH3 fluorescence polarization. inhibition, % at 10.9 µM. 320,000 compounds, 0.68% hits;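 active = inhibition above the mean inhibition of all tested compounds plus 3 SD, set per campaign, cut at about 40% in these data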;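 note: higher means more loss of mP so more displacement of Bim peptide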
Bim-Mcl-1: inhibitors of Bim-Mcl-1 interaction, human; inhibition, % at 10 µM; 190,000 compounds, 0.1% hits; Bead-based flow cytometry, Bim peptide-Mcl-1 binding; AID 1009; in the data active = inhibition above about 40%
Numbers stand for hits; – = inactive; · = not tested or not shown.

SMILES | Mcl1-Bid inh | GLD-1 TGE inh | Mcl1 Noxa PPI | BCLXL inh | MCL1-BIM inh | Bim-Mcl-1
COc1ccc(C(=O)NCc2c(C)nn(Cc3ccccc3)c2C)cc1S(=O)(=O)N1CCOCC1 | · | – | · | – | – | ·
Cn1c(SCC(=O)Nc2ccc3nc(SCC(=O)N4CCCC4)sc3c2)nnc1-c1ccccc1 | – | – | 97 | – | – | –
Oc1[nH]c2ccccc2c1N=Nc1ccccc1F | – | – | – | – | – | –
CCOC(=O)[C@@H]1[C@H]2COc3ccc(Br)cc3[C@H]2N2C(=O)N(c3ccc(C)cc3)C(=O)[C@]12C | · | – | · | – | – | ·
COc1ccc(/C=C/C(=O)c2ccc(NC(=O)c3cccs3)cc2)cc1OC | – | – | – | – | – | –
COC(=O)c1cc2c(cc1NC(=O)CSCCc1ccccn1)OCO2 | – | – | – | 31 | – | –
CC(=O)Nc1ccc(/C(C)=N/Nc2nc(Nc3cccc4ccccc34)nc(N3CCOCC3)n2)cc1 | – | – | – | – | – | –
CN1/C(=C\C=C2/SC(=S)N(CC(=O)O)C2=O)C(C)(C)c2ccccc21 | – | – | – | 36 | – | –
COc1ccc(/C=N/Nc2ncnc3c2[nH]c2ccccc23)c(OC)c1OC | – | – | 55 | – | – | –
N#C/C(=C/c1ccc(F)cc1)c1nnc(NC(=O)c2ccccc2)s1 | – | – | 67.9 | – | – | ·
O=C(Cn1nc(C(=O)O)c2ccccc2c1=O)Nc1ccc2c(c1)C(=O)c1ccccc1C2=O | 75.4 | – | 80.1 | – | – | ·
CC(C(=O)Nc1cccnc1)N1C(=O)C2C3C=CC(C3)C2C1=O (stereo unspecified) | – | – | – | 89 | – | –
O=C(CN1CCN(c2ccccn2)CC1)N1c2ccccc2CCc2ccccc21 | 55 | – | – | – | – | –
O=C(O)c1ccccc1C(=O)Nc1ccc(-n2nc(C(F)(F)F)cc2C(F)(F)F)cc1 | – | – | – | – | – | ·
Cc1nc(N2CCN(c3ccccn3)CC2)c2c(C)c(C(=O)N3CCN(c4cccc(Cl)c4)CC3)sc2n1 | · | – | · | – | – | ·
O=C1N=C2N(CCN3CCCCC3)c3ccccc3N2/C1=C\c1ccc([N+](=O)[O-])o1 | 83 | · | – | · | · | –
Cc1cc2cc(CNC(=O)c3cc4ccccc4o3)ccc2n1C | – | 39.5 | – | 30.6 | – | –
COc1ccccc1-n1nnnc1SCC(=O)NC1CCCCC1 | · | – | · | – | – | ·
CC1Cc2nc(SCC(=O)NCC3CCCO3)n(-c3ccc(F)cc3)c(=O)c2S1 (stereo unspecified) | · | – | · | 64 | – | ·
CCOC(=O)C1=C(c2ccccc2)NC(=O)NC1c1ccc(N(C)C)cc1 (stereo unspecified) | – | – | 61.1 | – | – | –
CSCc1cccc(C(=O)OC(C)C(=O)Nc2c(C)n(C)n(-c3ccccc3)c2=O)c1 (stereo unspecified) | · | – | · | – | – | ·
N#C/C(C(=O)c1ccccc1)=C1/SC=C(N)N1c1ccccc1 | – | · | 55 | · | · | –
CN(Cc1ccccc1)Cc1nc2c([nH]1)c(=O)[nH]c(=O)n2C | 97.2 | – | · | – | – | –
O=C(NCCCCc1ccccc1)C1CC(c2ccccc2[N+](=O)[O-])=NO1 (stereo unspecified) | – | – | 100.1 | – | – | –
C=CCC(C(=O)Oc1c(C(C)(C)C)cc(C)cc1C(C)(C)C)c1ccccc1 (stereo unspecified) | · | – | · | – | – | ·
SMILES | Mcl1-Bid inh | GLD-1 TGE inh | Mcl1 Noxa PPI | BCLXL inh | MCL1-BIM inh | Bim-Mcl-1
Cc1cc(C)cc(N(C(C)C(=O)N2CCCCC2)S(C)(=O)=O)c1 (stereo unspecified) | – | – | – | – | – | –
Cc1ccc(-c2nc(Nc3ccc(O)cc3)c3ccccc3n2)cc1 | · | – | · | – | – | ·
O=C(CN(C(=O)CNC(=O)c1ccco1)c1ccc2c(c1)OCO2)NC1CCCCC1 | 83 | – | – | – | – | –
COc1ccc(C(=O)c2sc3nc(-c4ccc(OC)cc4)ccc3c2N)cc1 | – | – | 77 | – | – | –
O=C(/C=C/c1ccco1)Nc1cccc(S(=O)(=O)N2CCOCC2)c1 | – | – | – | – | – | –
O=C(COC(=O)c1c2c(nc3ccccc13)/C(=C/c1ccco1)CC2)NC1CCCC1 | – | · | 98 | · | · | –
c1ccc2c(c1)Nc1cc3ccccc3cc1S2 | – | – | – | – | – | ·
O=C1/C(=C/c2ccccn2)SC(=S)N1c1ccc(O)cc1 | – | – | 77.2 | – | – | ·
CC(=O)c1cc(C#N)c(NCCCN(C)C)nc1C | 55.8 | – | – | – | – | –
Cc1ccc(-n2c(SCC(=O)N/N=C/c3c(C)nn(-c4ccccc4)c3C)nc3ccccc3c2=O)cc1 | 53.1 | – | – | – | – | –
COc1ccc(CN2CCCC(N3CCN(c4ccc(OC)cc4)CC3)C2)cc1 (stereo unspecified) | · | – | · | – | – | ·
CCN(CC)Cc1cc(O)c(CN(CC)CC)cc1O | – | · | 98.0 | · | · | –
Cc1cccc(C)c1OCc1cc(C(=O)N(C)CCc2ccccn2)no1 | · | – | · | – | – | ·
COC(=O)c1cc(S(=O)(=O)NCCN2CCN(c3ccccc3F)CC2)c[nH]1 | · | – | · | – | – | ·
CN1CCCN(S(=O)(=O)c2cccc(C(F)(F)F)c2)c2nc3ccccc3nc21 | · | – | · | – | – | ·
ONc1cccnc1-n1nc(C(F)(F)F)cc1C(F)(F)F | – | – | – | 37.8 | – | –
CCCCN(C(=O)CC1CCCC1)c1c(N)n(CC(C)C)c(=O)[nH]c1=O | · | – | · | – | – | ·
CN(C)C1(CNC(=O)C2CCC(=O)N(CCc3ccc(Cl)cc3)C2)CCCCC1 (stereo unspecified) | · | – | · | – | – | ·
N=C1/C(=C/c2coc3ccccc3c2=O)C(=O)N=C2SC(c3ccco3)=NN12 | – | – | – | – | – | ·
C=CCOC(=O)/C=C/C(=O)NC(N)=O | 75 | – | – | – | – | ·
CSCc1c(C(=O)Nc2ccccc2N2CCOCC2)oc2ccccc12 | · | – | · | – | – | ·
CCN(CC)S(=O)(=O)c1ccc(N2CCCCC2)c(NC(=O)C2=COCCO2)c1 | · | – | · | – | – | ·
CCOc1cc(/C=C2\SC(=S)N(C(C(=O)O)c3ccccc3)C2=O)ccc1O (stereo unspecified) | 50.6 | – | 51.4 | – | – | ·
COCc1cc(C)nc(SCc2ccc(Br)cc2)c1C#N | · | – | · | – | – | ·
COc1ccc(S(=O)(=O)N2CCOCC2)cc1NC(=O)COc1ncnc2ccccc12 | – | – | – | – | – | –
SMILES | Mcl1-Bid inh | GLD-1 TGE inh | Mcl1 Noxa PPI | BCLXL inh | MCL1-BIM inh | Bim-Mcl-1
O=[N+]([O-])c1ccccc1S(=O)(=O)N/C(=N/S(=O)(=O)c1ccccc1)c1ccccc1 | · | – | · | · | · | ·
O=C1NC(=Nc2ccccc2)S/C1=C\c1ccccc1 | · | – | · | – | – | ·
O=C(COC(=O)C1C2CC3OC(=O)C1C3C2)Nc1cccc(Cl)c1 (stereo unspecified) | · | – | · | – | – | ·
Cc1c2cnn(CC(=O)Nc3c(F)c(F)cc(F)c3F)c(=O)c2c(C)n1Cc1ccc(F)cc1 | – | – | 62 | – | – | –
COc1ccc(CC(=O)Oc2ccc(Br)cc2F)cc1S(=O)(=O)N1CCOCC1 | · | – | · | – | – | ·
Cc1cccc(/N=C/c2sc3ccccc3c2O)n1 | – | – | 82.3 | – | – | ·

Screening results: PubChem BioAssay, several laboratories
